Sampled rows, rich in hits. Any-hit rate of the full collection: about 2.4%.
TDP1 inh = inhibitors of human tyrosyl-DNA phosphodiesterase TDP1; recombinant TDP1, AlphaScreen DNA substrate cleavage; Potency, µM (doses to about 130 µM), inactives show top-dose activity change, negative = inhibition, actives largely listed as inhibitors; 350,000 compounds, 0.28% hits; AID 485290; active means well fitted curve in the direction sought with a large enough effect; inconclusive means small, poorly fitted or top-dose-only effect, or another doubt; inactive means no such curve, though single readings can be large; an effect the other way counts as inactive or inconclusive; further: on the % scale 0 is the no-effect control and ±100 the full control effect; nearly all actives have a fitted effect of over 40% in size
Target sequence (Q9NUW8 whole entry, looked up): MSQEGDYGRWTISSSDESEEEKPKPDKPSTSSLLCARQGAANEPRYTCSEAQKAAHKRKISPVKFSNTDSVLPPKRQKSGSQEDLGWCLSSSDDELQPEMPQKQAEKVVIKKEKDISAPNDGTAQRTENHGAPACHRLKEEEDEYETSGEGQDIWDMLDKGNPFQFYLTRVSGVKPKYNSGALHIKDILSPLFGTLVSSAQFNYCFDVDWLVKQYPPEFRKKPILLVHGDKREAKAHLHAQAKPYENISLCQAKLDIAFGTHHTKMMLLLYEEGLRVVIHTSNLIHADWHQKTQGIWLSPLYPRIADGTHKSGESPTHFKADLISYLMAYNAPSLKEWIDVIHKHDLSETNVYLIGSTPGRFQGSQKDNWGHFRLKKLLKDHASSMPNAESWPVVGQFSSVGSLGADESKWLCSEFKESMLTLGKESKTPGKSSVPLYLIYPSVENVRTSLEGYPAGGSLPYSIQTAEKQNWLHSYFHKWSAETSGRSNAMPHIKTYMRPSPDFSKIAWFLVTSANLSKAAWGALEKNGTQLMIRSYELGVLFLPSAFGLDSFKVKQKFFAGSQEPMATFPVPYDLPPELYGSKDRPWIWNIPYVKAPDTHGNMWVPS
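Recombinant E. coli-expressed Tdp1 (1 nM) preincubated with compound 15 min at RT, then 5'-biotin/3'-phosphotyrosine-FITC DNA substrate (15 nM) added for 5 min. AlphaScreen beads (10 ug/ml) added, 10 min RT; tyrosine-FITC cleavage read as signal loss.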
TSG101-PTAP inh = blocks PTAP/TSG101 interaction to inhibit HIV-1 budding; Fluorescence polarization, FITC-PTAP peptide / Tsg101 binding; Potency, µM (highest dose often 115 µM), without a hit: at the highest dose activity change, negative = inhibition, actives largely listed as inhibitors; 340,000 tested, under 10 active; AID 493005; active means well fitted inhibition curve with a large enough effect in the main read-out, with a control signal flat, not every such curve was filed as active; inconclusive means small, poorly fitted or top-dose-only effect, or effect the other way, or a change in a side signal; inactive means no such curve, though single readings can be large or run the other way; further: % of control where 0% means no effect
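Tsg101 binding domain (10 uM final) was mixed with compound and a FITC-labeled PTAP peptide (50 nM final) in HEPES pH 7.5 buffer with NaCl, Tween 20, EDTA and TCEP; fluorescence polarization was read after 20 min at r.t.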
Rango complex inh = inhibitors of Rango-importin beta complex formation; Potency, µM (titrated, usually from 92.2 µM), for inactives: at the highest dose inhibition of complex formation; AID 540263; 340,000 compounds, 0.031% hits; Rango CFP/YFP FRET sensor + importin beta, 45 min; Q14974;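 further: 0% = DMSO wells and 100% = buffer wells lacking importin beta; nearly all actives have a fitted effect of over 15% in size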
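FRET biosensor Rango (snurportin 1 IBB between N-terminal EYFP and C-terminal Cerulean), 50 nM in PBS/1 mM DTT/0.02% Tween-20/0.1% BSA, preincubated 5 min RT with compound; 0.125 microM importin beta added, 45 min RT, CFP/YFP FRET ratio read.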
ClpP mod = qHTS Assay for Activators of ClpP. ATP-dependent Clp protease proteolytic subunit (Bacillus subtilis (strain 168)), P80244. purified B. subtilis ClpP, FRET peptide cleavage, 20 min. Potency, µM (highest dose often 57.5 µM), inactives show top-dose activity change, negative = active. 340,000 compounds, 1.9% hits. AID 651965, 2013; active means well fitted falling curve with a large enough effect; inconclusive means small, poorly fitted or top-dose-only effect; inactive means no such curve, though single readings can be large or run the other way; further: the source files actives as falling curves though it sought activators and does not explain the sign; nearly all actives have a fitted effect of over 65% in size
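Purified B. subtilis ClpP, 10 microg/mL final in Tris/HCl pH8 with KCl, BSA, glycerol and Tween-20, cleaved an Abz/nitrotyrosine-quenched decapeptide. Fluorescence (ex 320, em 430) was read at 0 and 20 min at room temperature. Delta was normalized to 5.8 microM ADEP and DMSO/no-enzyme controls.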
Rango dissoc inh = inhibitors of RanGTP-induced Rango-importin beta complex dissociation; Biochemical FRET Rango-importin beta, RanGTP-induced dissociation; AID 540253; Potency, µM (titrated, usually from 46.1 µM), without a hit: top-dose activity change, negative = inhibition; 340,000 compounds, 0.071% hits; O95149+P62826; further: % of control where 0% means no effect; nearly all actives have a fitted effect of over 45% in size
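FRET read at 45 min, room temperature: inhibitors block the CFP/YFP signal rise when RanGTP (0.6 uM Ran, 2 mM GTP, 0.2 uM RCC1) frees Rango (0.1 uM) from importin beta (0.25 uM). Pre-read after 5 min compound exposure flags interference.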
12-LOX inh = blocks human arachidonate 12S-lipoxygenase. P18054. purified 12hLO, xylenol orange hydroperoxide absorbance. Potency, µM (titrated, usually from 108 µM), for inactives: at the highest dose activity change, negative = inhibition, most hits filed as inhibitors. 580,000 compounds, 1.1% hits. AID 1671190; active means well fitted curve in the direction sought with a large enough effect; inconclusive means small, poorly fitted or top-dose-only effect, or another doubt; inactive means no such curve, though single readings can be large; an effect the other way counts as inactive or inconclusive; further: on the % scale 0 is the no-effect control and ±100 the full control effect
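Purified human 12hLO (150 nM final) in 25 mM Hepes, 0.01% Triton X-100, pH 7.0 was preincubated 15 min at room temperature with compound. Then 40 uM arachidonic acid was added, 30 min. Hydroperoxide was read by Fe-XO absorbance ratio 573/405 nm.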
An asterisk follows results filed as active; u = inconclusive; x = no result given; [ ] = dose if it differs, or a comment. Unless noted, the call rests on the fitted dose curve. Potency means the concentration at half of the fitted maximal effect.

SMILES	TDP1 inh	TSG101-PTAP inh	Rango complex inh	ClpP mod	Rango dissoc inh	12-LOX inh
CCN(CC)c1ccc(/C=C2/SC(=O)N(C(C)C)C2=O)o1	0.0%	u	u	x	u	44.7µM*
Cc1cc2ccccn2c1C(=O)c1ccncc1	6.2%	-6.9%	-2.0%	-0.6%	10.8%	-0.2%
CC(C)C(NC(=O)c1cccc(S(=O)(=O)N(C)C)c1)c1ccc2c(c1)OCCO2 (stereo not drawn)	x	x	x	x	x	-21.7%
COc1ccc2[nH]c(C)c(C(=O)CN3CCC(Cc4ccccc4)CC3)c2c1	x	x	x	x	x	25.1µM*
CSCCCN1CCC2(CCN(Cc3cccc(O)c3)CC2)C(CO)C1 (stereo not drawn)	x	x	x	x	x	5.0%
S=c1[nH]nc(Nc2cccc(Cl)c2)s1	10.8%	-10.2%	-1.9%	-2.8%	6.0%	u
Cc1ccc2nc([C@H]3CCN(C(C)C)C3)[nH]c2c1	x	x	x	x	x	37.6%[176 µM]
O=C(N[C@H]1CO[C@H]2[C@@H]1OC[C@H]2OCc1ccccc1)c1ccccc1	x	x	x	x	x	-2.1%[176 µM]
Cc1cc2ccccc2c(=O)n1CC(=O)NCC1COc2ccccc2O1 (stereo not drawn)	6.9%	-1.6%	-1.2%	25.1µM*	7.1%	0.0%
N#Cc1nc(COc2ccc(Cl)cc2)oc1NCc1ccc2c(c1)OCO2	7.0%	0.2%	-2.2%	-0.5%	-0.9%	u
Cc1ccc(-c2nnc3ccc(SC(C)C(=O)O)nn23)cc1 (stereo not drawn)	-1.0%	-1.0%	3.2%	-22.3%	8.0%	31.6µM*
CCN1CCc2c(OCC(=O)N3N=C(c4cccs4)CC3c3ccc(F)cc3)cccc2C1=O (stereo not drawn)	3.2%	0.0%	-1.6%	7.94µM*	0.8%	-1.9%
O=C1CSC(=S)N1N=Cc1ccccc1O	x	0.2%	u	-10.5%	-17.9%	6.31µM*
CNC(=O)CCC1CCN(C(=O)c2ccccc2)CC1	x	x	x	x	x	19.2%
O=C1NC2(Cc3ccccc31)CN(C(=O)c1ccc(C(F)(F)F)cc1)C2	x	x	x	x	x	7.2%[6.33 µM]
CCn1c(SCC(=O)N2c3ccccc3Sc3ccccc32)nnc1-c1ccco1	8.7%	-5.5%	0.3%	82.3%	0.7%	u
COC(=O)Nc1[nH]ncc1[N+](=O)[O-]	-2.4%	0.8%	-0.6%	x	20.5%	35.5µM*
COc1ccc(C(=O)NCCc2sc3nc(-c4ccc(C)cc4)nn3c2C)cc1OC	x	x	x	x	x	-0.3%
CC(Nc1ccc2c(c1)OCCO2)C(=O)Nc1ccc2c(c1)OCO2 (stereo not drawn)	-2.6%	-0.5%	2.0%	x	0.2%	1.6%
CCN(C(=S)Nc1cc(S(=O)(=O)N2CCOCC2)ccc1Cl)c1cccc2ccccc12	3.1%	-1.0%	5.8%	11.2µM*	-20.6%	3.2%
COc1ccc(-c2cc(C(=O)Nc3ccc(Cl)cc3Cl)c3ccccc3n2)cc1OC	-1.1%	-0.9%	u	19.6%	1.7%	8.9%
COc1cc(-c2cc(C(=O)NCc3ccco3)c3ccccc3n2)cc(OC)c1OC	11.4%	-0.5%	-3.0%	0.2%	-9.2%	u
Cc1oc2cc(O)ccc2c(=O)c1-c1ccccc1	2.4%	-0.2%	0.6%	x	-1.3%	-10.4%
CCc1ccc(OCc2nnc(SCc3ccc(F)cc3Cl)n2CC(C)C)cc1	x	x	x	x	x	-33.9%
Cc1noc(Cc2c(C)nn(-c3ccccc3)c2C)n1	x	x	x	x	x	21.3%
SMILES	TDP1 inh	TSG101-PTAP inh	Rango complex inh	ClpP mod	Rango dissoc inh	12-LOX inh
Cc1ccccc1OCCC(=O)OCC(=O)Nc1ccc2[nH]c(=O)[nH]c2c1	x	-5.3%	-0.5%	31.6µM*	-9.9%	-19.4%
Cc1ccc2nc(-c3sc4nc(C)ccc4c3N)[nH]c2c1	5.1%[56.1 µM]	-2.1%	u	-16.6%	u	35.5µM*
CC1(C)C(=O)OC(C(=O)c2ccc(C(C)(C)C)cc2)C(C)(C)C1=O (stereo not drawn)	2.8%	-2.0%	0.4%	31.6µM*	3.0%	4.3%
CCCOc1ccc(C(=O)CCN(C)C)cc1	x	x	x	x	x	-85.3%
Cc1cc(=O)[nH]c2ccc([N+](=O)[O-])cc12	x	x	x	-1.4%	x	x
O=C(C1CC1)N1C[C@@H]2OCC(=O)N(Cc3ccccc3)[C@@H]2C1	x	x	x	x	x	24.5%[176 µM]
COc1cc(Cl)c(C)cc1NC(=O)c1nc2ccccc2nc1N1CCCC1	x	x	x	x	x	14.9%
COc1ccc(C(=O)N2CCCCCCNC(=O)[C@@H]3C[C@@H](c4nc(C(C)C)no4)C[C@@H]32)cn1	x	x	x	x	x	36.5%
CCOC(=O)C1CCN(S(=O)(=O)c2ccc(-c3cc(C(F)(F)F)n(C)n3)s2)CC1	-2.6%	-5.0%	-2.6%	-14.4%	5.3%	2.9%
Cc1cccn2c(=O)c3cc(C#N)c(=N)n(CCCN4CCOCC4)c3nc12	x	-0.8%	u	u	u	0.0%
O=C(NCc1ccc(C(=O)N2CCCCCC2)cc1)c1cc(=O)[nH]c2ccccc12	x	x	x	x	x	22.2%
O=C(O)c1cc(-c2ccc(/C=N/NC(=S)Nc3ccccc3)o2)ccc1Cl	x	-3.7%	u	x	0.2%	28.2µM*
N#C/C(=C/c1ccc(OCc2ccc(C(=O)O)cc2)cc1)C(=O)Nc1ccccc1	x	-1.5%	0.1%	0.7%	-8.7%	x
O=c1oc2cc(OCc3c(F)c(F)c(F)c(F)c3F)ccc2cc1-c1ccccn1	2.3%	-2.9%	-1.7%	15.8µM*	-2.6%	-9.8%
CNS(=O)(=O)c1ccc2c3c(cccc13)C(=O)N2C	x	-2.3%	u	-2.7%	u	8.91µM*
Cc1cccc(OCC(=O)N2CCN(C(=O)CCC3CCCC3)CC2)c1	1.9%	-5.3%	0.3%	-0.9%	24.2%	-0.7%
O=C(O)CN1C(=O)/C(=C/c2ccc(N3CCCCC3)o2)SC1=S	50.1µM*	25.4%	u	-0.5%	u	u

Assay outcomes as filed in PubChem.
